# SARS PLpro yeast = blocks SARS-CoV papain-like protease in a yeast assay. S. cerevisiae expressing SARS-CoV PLpro, growth rescue. Potency, µM (series often up to 32.9 µM), inactives show at the highest dose activity, positive = growth rescue, actives largely listed as activators. 330,000 tested, 0.19% active. AID 485353; note: 0% is about no effect; nearly all actives have a fitted effect of over 55% in size
# Pf growth 48h = P. falciparum growth inhibition at 48 hours (one generation) | Potency, µM (highest dose often 28.7 µM), inactives show top-dose activity change, negative = inhibition, actives largely listed as inhibitors | 310,000 tested, 5.9% active | AID 504832 | P. falciparum luciferase growth in erythrocytes, 48 h; active = well fitted inhibition curve with a large enough effect; inconclusive = small, poorly fitted or top-dose-only effect, or another doubt; inactive = no such curve, though single readings can be large or run the other way; note: % is set by controls: 0 for no effect and ±100 for the full control effect
#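 A one-generation exposure of luciferase-tagged malaria parasites in RPMI 1640/Albumax erythrocyte culture, 37 C and 5% CO2. Inhibition is inferred from decreased luminescence after adding detection reagent.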
# RE007 growth inh = less growth of the S. pombe RE007 Vpr strain; Potency, µM (titrated, usually from 92.2 µM), for the others: top-dose activity change, negative = less growth, hits mostly inhibitors; 360,000 tested, 0.21% active; AID 651644; S. pombe RE007 Vpr strain, BacTiter-Glo ATP luminescence, 24 h; active = well fitted falling curve with a large enough effect; inconclusive = small, poorly fitted or top-dose-only effect; inactive = no such curve, though single readings can be large or run the other way; note: % is set by controls: 0 for no effect and ±100 for the full control effect; nearly all actives have a fitted effect of over 50% in size
#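 Fission yeast strain RE007, carrying one chromosomally integrated HIV-1 vpr copy, was seeded at OD 0.01 in PMG+AL medium with 23 nL pinned compound. After 24 h at 30 °C and 99% humidity, viability was read by BacTiter-Glo luminescence.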
# Pf growth 96h = inhibits malaria parasite growth, 96 h. 320,000 tested, 6.9% active. P. falciparum luciferase reporter growth, 96 h. AID 504834. Potency, µM (series often up to 28.7 µM), for the others: top-dose activity change, negative = inhibition, most hits filed as inhibitors; active = well fitted inhibition curve with a large enough effect; inconclusive = small, poorly fitted or top-dose-only effect, or another doubt; inactive = no such curve, though single readings can be large or run the other way; note: % is set by controls: 0 for no effect and ±100 for the full control effect
#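 96 h incubation, 37 C, 5% CO2, of luciferase-reporter P. falciparum-infected RBCs (2% hematocrit, 0.05% parasitemia final) with test compounds; endpoint luminescence.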
# NS1 function inh = inhibitors of influenza NS1 protein function | Potency, µM (series often up to 46.1 µM), for inactives: top-dose activity, positive = more growth | 270,000 tested, 0.4% active | AID 2326; note: actives are rising curves; nearly all actives have a fitted effect of over 50% in size
#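 In this qHTS, NS1 from influenza A is expressed in budding yeast, where it slows growth. Cells are switched from glucose to 2% galactose medium (pH 6.0, -URA), treated with compound, and growth recovery is read at OD600.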
# * hit, by the source's call; ? = inconclusive; nt = not tested or not shown. Only some compounds are listed: those with a hit (about 9.5% of all), similar ones and a draw of the others. Unless noted, calls come from the whole dose curve. Potency is the fitted concentration of half-maximal effect.
SMILES,SARS PLpro yeast,Pf growth 48h,RE007 growth inh,Pf growth 96h,NS1 function inh
COc1cc(/C=C(\NC(=O)c2cc(OC)c(OC)c(OC)c2)C(=O)NC(C(=O)O)c2ccccc2)cc(OC)c1OC (stereo not given),5%,0%,-17%,13µM*,28%
COc1ccc(N2CCc3c(C)nc4c(OC)cc(OC)cc4c32)cc1,-1%,?,-8%,?,-9%
O=C(NCc1ccco1)C1CCCN(S(=O)(=O)c2cc(Cl)ccc2Cl)C1 (stereo not given),10%,-9%,3%,20%,11%
Cc1[nH]c2ccccc2c1Cc1nnc(SCCC#N)o1,1%,-23%,-3%,-9%,3%
CS(=O)(=O)N1CCC(Oc2ccccc2C(=O)NCCCc2cccnc2)CC1,1%,-11%,8%,9.3µM*,-1%
COc1ccc(-n2nc(C(=O)NCC(=O)N3CCN(c4ccccc4)CC3)c3ccccc3c2=O)c(OC)c1,-4%,-29%,-4%,-16%,-2%
CCC(C(=O)OC)n1cnc2scc(-c3ccc(C)c(C)c3)c2c1=O (stereo not given),-23%,13µM*,4%,0%,-129%
CCCCC1=NC2(CCCC2)C(=O)N1Cc1ccc(-c2ccccc2-c2nn[nH]n2)cc1,1%,?,nt,?,nt
COc1ccc(N2CCc3c(C)nc4c(OC)cccc4c32)cc1,3%,?,2%,?,nt
O=C(Oc1cccc([N+](=O)[O-])c1)N1CCCCC1,-1%,-1%,-22%,8%,nt
O=C(Nc1cc(Cl)ccc1Cl)Nn1cnnc1,12%,26%,-1%,?,7%
COC(=O)CN(c1cccc(OC)c1)S(C)(=O)=O,14%,7%,-10%,5.9µM*,-10%
O=C(Nc1ccccc1)c1cc([N+](=O)[O-])ccc1NC1CCCCC1,-6%,8.3µM*,-15%,?,4%
CN(C)CCCN(C(=O)c1ccc(S(=O)(=O)N2CCCCCC2)cc1)c1nc2c(F)cc(F)cc2s1,-2%,?,3%,-2%,nt
Cc1nc(C#N)c(N/N=C/c2c(F)cccc2Cl)o1,11µM*,68%,-8%,30%,-33%
CN(C)CCCNc1cc(C(C)(C)C)nc2c(-c3ccc(Cl)cc3)cnn12,-1%,?,11%,?,9%
Cc1ccc(OC[C@H](O)[C@H](C)NC(C)C)c2c1CCC2,nt,9.3µM*,-20%,?,nt
O=C(Nc1ccc(Cl)cc1)N1CCC(c2nc(-c3ccccc3Cl)no2)CC1,-8%,1.9µM*,-11%,nt,-103%
O=C(Nc1cccc2ccccc12)c1ccc([N+](=O)[O-])s1,-25%,12µM*,-16%,5.2µM*,-29%
FC(F)(F)c1ccc2c(c1)ncn2C1CCN(Cc2nnnn2C2CCCCC2)CC1,-1%,4.1µM*,16%,-1%,-46%
O=C(NC1CCCC1)C(c1cccnc1)N(CCc1ccccc1)C(=O)c1ccco1 (stereo not given),1%,5.2µM*,10%,43%,-9%
CC1=C(C(=O)N2CCN(c3cc(C)ccc3C)CC2)C2(CCC(C)CC2)OC1=O (stereo not given),-7%,?,nt,?,15%
Cc1ccc(F)cc1NC(=O)N1c2ccccc2NC(=O)CC1C (stereo not given),0%,53%,-4%,-6%,5%
C[C@@H]1CN([C@H](C)CO)C(=O)CCCn2nncc2CO[C@@H]1CN(C)C(=O)Nc1cccc2ccccc12,nt,nt,-7%,nt,nt
O=C1NC2(CCCCC2)C(=O)N1/N=C/c1ccccc1Br,3%,3.3µM*,-11%,23%,-8%
Cc1c(Cl)cccc1N1C(=O)CC(Sc2ccccc2N)C1=O (stereo not given),nt,nt,-15%,nt,nt
NCCNC(=S)S,nt,nt,nt,nt,-30%
Clc1ccc(-c2csc3ncnc(Cl)c23)cc1,-5%,?,-9%,?,-13%
Cc1c(C)n(Cc2ccc(F)cc2)c2ccc(C(=O)NCCCN3CCOCC3)cc12,2%,9.3µM*,5%,33%,8%
O=C(c1ccc(S(=O)(=O)Cc2cc(F)ccc2F)c([N+](=O)[O-])c1)N1CCCC1,-13%,-29%,-15%,?,nt
